Assay outcomes from PubChem.
Glioma ERSR ind – ER stress response induction in glioma; 420,000 tested, 0.02% active; U87-MG GRP78 promoter luciferase reporter, 16 h; AID 602332; Potency, µM, hits mostly activators; also: series mostly up to about 76 µM; nearly all actives have a fitted effect of over 35% in size
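ERSR induction read as luciferase luminescence (Bright-Glo, 10 min at room temperature) in stably transfected human U87-MG glioma cells exposed to compounds for 16 h, using GRP78 as sensor.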
GLS inhibitor – glutaminase GLS (human) inhibition; GLS enzymatic activity, qHTS titration; Potency, µM (top dose mostly 45.5 µM), actives largely listed as inhibitors; 410,000 tested, 0.21% active; AID 624170
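Assay buffer: 45 mM KH2PO4 pH 8.2, 0.02% Tween-20. hKGA acts on L-glutamine (1 mM solution added); product glutamate is reported by an oxidase/peroxidase Amplex Red coupling, with fluorescence taken at baseline and 30 min.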
IDH1 R132H inh – inhibitors of human mutant IDH1 R132H; IDH1-R132H enzyme, NADPH consumption, diaphorase/resazurin fluorescence; Potency, µM (highest dose often 76.6 µM), actives largely listed as inhibitors; 390,000 tested, 0.093% active; AID 602179; also: nearly all actives have a fitted effect of over 65% in size
Target sequence (O75874 whole entry R132H, stated change not applied): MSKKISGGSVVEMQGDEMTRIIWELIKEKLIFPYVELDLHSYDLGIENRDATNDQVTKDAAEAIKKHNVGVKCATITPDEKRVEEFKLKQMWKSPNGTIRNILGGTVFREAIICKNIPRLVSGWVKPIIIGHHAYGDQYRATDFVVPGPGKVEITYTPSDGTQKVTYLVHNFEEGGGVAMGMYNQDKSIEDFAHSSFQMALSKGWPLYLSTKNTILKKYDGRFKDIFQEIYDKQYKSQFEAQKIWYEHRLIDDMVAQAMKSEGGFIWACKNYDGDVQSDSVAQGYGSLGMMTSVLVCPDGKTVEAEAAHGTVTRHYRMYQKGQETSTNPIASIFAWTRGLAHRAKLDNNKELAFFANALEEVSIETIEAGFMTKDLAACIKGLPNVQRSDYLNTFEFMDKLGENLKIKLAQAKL
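IDH1-R132H (0.5 ug/mL dispensed) in pH 7.5 Tris buffer was preincubated 30 min with compound, then given a substrate mix of 0.016 mM NADPH and 2 mM alpha-KG for 80 min at room temperature; remaining NADPH was read by diaphorase/resazurin fluorescence.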
Mm-Cpn inhibitor – M. maripaludis TRiC chaperonin inhibition; AID 504842; Potency, µM (titrated, usually from 76.9 µM), hits mostly inhibitors; 330,000 tested, 0.031% active; purified Mm-Cpn ATPase, ADP Transcreener TR-FRET; also: nearly all actives have a fitted effect of over 80% in size
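Reaction buffer contained 30 mM Tris pH 7.4, 100 mM KCl, 5 mM MgCl2 and 1 mM DTT. Mm-CPN (25 nM final) hydrolysed 10 uM ATP over 30 min at 37°C; ADP was read by HTRF.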
CCT chaperon mod – changes cytosolic chaperonin activity. purified chaperonin ATPase assay, HTRF ADP detection, 30 min. 360,000 tested, 0.3% active. activity change, % (no concentration beside the values), hits read low; in the data active = activity change below about -30%
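Nucleotide hydrolysis assay: TRiC at 20–40 nM final (set by batch activity) with 10 uM ATP, 30 min at 37 °C, in presence of 76 uM compound. Detection by competitive ADP HTRF, 30 min ambient.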
Akt phos inh – Akt phosphorylation inhibition; AID 651550; activity change, % for hits at 50 µM; Neuro2A IGF-stimulated pAkt S473 HTRF, 20 min; active compounds read low; 360,000 tested, 0.32% active; in the data active = activity change below about -80%; inconclusive = mostly about -51% to -80%
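Single-point screen (50 µM final compound) in Neuro2A cells stimulated 20 min with 6 nM IGF at 37 deg C. After lysis, Ser473-phosphorylated Akt read by HTRF (ex 330 nm, em 615/665 nm) as the 665/615 ratio.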
Resorufin autofl – interferes with resorufin fluorescence in IDH1 counter-screen; inhibition of signal, % at 51.2 µM; Resorufin detection reagent fluorescence interference, cell-free; 750 tested, under 10 active; shares compounds with IDH1 R132H inh; AID 623980
WT IDH1 inh – inhibits human wild-type IDH1, mutant selectivity check; shares compounds with IDH1 R132H inh; WT IDH1 enzyme, NADPH diaphorase/resazurin fluorescence; Potency, µM (series often up to 115 µM), actives largely listed as inhibitors; 750 tested, 9% active; also: nearly all actives have a fitted effect of over 55% in size
Target sequence (O75874 whole entry, looked up): as the sequence (O75874 whole entry R132H, stated change not applied) above, with H132R counted along it
mIDH1 confirm – inhibits human mutant IDH1 enzyme in cherrypick confirmation; shares compounds with IDH1 R132H inh; IDH1 R132H enzyme, NADPH diaphorase/resazurin fluorescence; Potency, µM (titrated, usually from 76.6 µM), most hits filed as inhibitors; 750 tested, 83% active; AID 624002; also: nearly all actives have a fitted effect of over 50% in size
A number is an active result; 0 = inactive; ? = inconclusive; - = not tested or not shown. This is a sample that favours compounds with a hit; in the whole collection about 0.85% have one here. Unless noted, calls follow the shape of the dose curve; as a rule, active = well fitted curve in the direction sought with a large enough effect; inconclusive = small, poorly fitted or top-dose-only effect, or another doubt; inactive = no such curve, though single readings can be large; an effect the other way counts as inactive or inconclusive.

SMILES	Glioma ERSR ind	GLS inhibitor	IDH1 R132H inh	Mm-Cpn inhibitor	CCT chaperon mod	Akt phos inh	Resorufin autofl	WT IDH1 inh	mIDH1 confirm
COc1ccc(C)cc1NC(=O)c1ccc2c(SCC(=O)O)c3c(nc2c1)CCCC3	0	0	0	0	0	0	-	-	-
COc1ccc(C2C(C#N)=C3NC(=O)c4c(sc5c4CCCCC5)N3C3=C2C(=O)CC(C)(C)C3)cc1 (configuration not stated)	0	0	?	0	0	0	0	0	0
COc1ccc(C2C(C#N)=C(N)N(c3sc4c(c3C#N)CCCC4)C3=C2C(=O)CC(C)(C)C3)cc1OC (configuration not stated)	0	0	?	0	0	0	0	0	0
O=C1NC[C@H](Cc2ccccc2)N(C[C@H]2CCCN2C[C@H](Cc2ccc(O)cc2)N2C[C@H](Cc3ccc(O)cc3)N(CC3CCCCCC3)C(=O)C2=O)C1=O	0	0	?	-	0	0	0	0	15.8µM
COc1cc(/C=C/C(=O)O)cc(S(=O)(=O)NC2CCCC2)c1OC	0	0	0	0	0	0	-	-	-
CCCc1[nH][nH]c(=O)c1C(c1cccc(Cl)c1)C(C#N)C#N (configuration not stated)	0	0	0	0	0	0	-	-	-
COc1ccc(C(C(=O)NC2CCCCC2)N(C(=O)c2snc(C(N)=O)c2N)c2ccc(OC)cc2OC)cc1 (configuration not stated)	0	0	0	0	0	0	-	-	-
C=CCn1c(SCC(=O)N2CCN(C(=O)c3ccco3)CC2)nc2sc(CC)cc2c1=O	0	0	?	0	0	0	0	0	17.8µM
COc1ccc(N(C(=O)c2snc(C(N)=O)c2N)C(C(=O)NC2CCCC2)c2ccc(F)cc2)c(OC)c1 (configuration not stated)	0	0	?	0	0	0	0	0	?
CC(=O)c1ccccc1C(=O)NCC1Cc2cccc(-c3cccnc3)c2O1 (configuration not stated)	0	-	-	-	-	-	-	-	-
COc1cc(Cl)c(C)cc1NC(=O)c1ccc2c(SCC(=O)O)c3c(nc2c1)CCCC3	0	0	?	0	0	0	0	?	28.2µM
Cc1cc(C)nc(S[C@H]2C[C@@H](C(=O)N3CCN(c4ccccc4F)CC3)N(Cc3ccccc3C(F)(F)F)C2)n1	0	-	-	-	-	-	-	-	-
O=C(Cc1ccccc1)Nc1ccc(Cl)cn1	0	0	0	0	0	0	-	-	-
C=C(C)Cc1c(C)c(C#N)c2nc3ccccc3n2c1N1CCCCC1	0	0	?	0	0	0	0	0	14.1µM
O=C(NCc1ccco1)C(c1ccccc1)N(C(=O)Cc1cccs1)c1ccccc1F (configuration not stated)	0	0	21µM	0	0	0	0	0	14µM
COc1cc(-c2cnc3ccccc3c2)cc2c1OCCN(C(=O)Cn1nccc1C)C2	0	-	-	-	-	-	-	-	-
O=C(NC1CC1)[C@@H]1C[C@@H](Sc2nc3ccccc3[nH]2)CN1CC1CCCCC1	0	-	-	-	-	-	-	-	-
Oc1ccc(-c2n[nH]c(=S)n2-c2ccc3c(c2)OCCO3)cc1	0	0	0	0	0	0	-	-	-
CCOc1cc(CNc2ccccc2)cc(Br)c1OCc1ccc(F)cc1	0	0	0	0	0	0	-	-	-
COc1ccc(-c2c3c(=O)n(C)c(=O)n(C)c3c3n2-c2ccccc2NC3c2ccc(O)cc2O)cc1 (configuration not stated)	0	0	35µM	-	-	-	0	0	8.9µM
